Assay results published in the supplement of paper PMC7695840.
Counter-ions that a name gives are not always drawn.

What was measured:
[1] = test system: Staphylococcus aureus MW2 delta-mecA (mecA-); test: normalized GFP fluorescence (growth of mecA- strain) (fraction of control range); higher = more growth of mecA- strain; conditions: compound concentration: 150 uM; cefoxitin: subinhibitory; fluorescent label: GFP
Method in brief: (§1)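 Fluorescence from DsRed (540/590) and GFP (485/520) was recorded after 20 h of static growth at 37 °C and 90% humidity. The wells held a 1:1 mix of pre-induced S. aureus MW2 cells, gene-bearing with DsRed and gene-deleted with GFP, in LB with a daily-set subinhibitory antibiotic dose, dispensed at 5 µL/well onto 150 μM compound (1.5% DMSO) in 1536-well plates, single replicate. Each channel was scaled per plate between single-strain control medians, excluding plates with high untreated ratios and rows with DsRed/GFP >10.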

[2] = test system: Staphylococcus aureus MW2 (mecA+); test: normalized DsRed fluorescence (growth of mecA+ strain) (fraction of control range); higher = more growth of mecA+ strain; conditions: compound concentration: 150 uM; cefoxitin: subinhibitory; fluorescent label: DsRed
Method in brief: as §1

| Structure (SMILES) | normalized GFP fluorescence [1] | normalized DsRed fluorescence [2] |
| --- | --- | --- |
| c1cc(CN2CCCNCCNCCCNCC2)ccc1CN1CCCNCCNCCCNCC1 [Plerixafor] | 0.396 | 0.938 |
| CC(=O)[C@@]1(O)CC[C@H]2[C@@H]3CCC4=CC(=O)CCC4=C3[C@@H](c3ccc(N(C)C)cc3)C[C@@]21C [Ulipristal] | 0.57 | 0.967 |
| Cc1ccccc1OCC(O)CO (stereo not drawn) | 0.392 | 0.853 |
| CCOC(=O)[C@H](CCc1ccccc1)N[C@H]1CCc2ccccc2N(CC(=O)O)C1=O | -0.00401 | 1.44 |
| O=C1C(CC[S+]([O-])c2ccccc2)C(=O)N(c2ccccc2)N1c1ccccc1 (stereo not drawn) | 0.525 | 0.445 |
| CN(C)CCCN1c2ccccc2Sc2ccccc21 | -0.00898 | 1.06 |
| CC(=O)OCC(=O)[C@@]1(OC(C)=O)[C@@H](C)C[C@H]2[C@@H]3C[C@H](F)C4=CC(=O)C=C[C@]4(C)[C@@]3(F)[C@@H](O)C[C@@]21C | 0.256 | 1.11 |
| CN/C(=N\CCSCc1nc[nH]c1C)NC#N | 0.567 | 1.05 |
| C[C@@H]1C[C@H]2[C@@H]3CCC4=CC(=O)C=C[C@]4(C)[C@@]3(F)[C@@H](O)C[C@]2(C)[C@@]1(O)C(=O)CO | 0.309 | 0.687 |
| CNC(=O)CN(CCN(CCN(CC(=O)O)CC(=O)NC)CC(=O)O)CC(=O)O.O.[Gd] [Gadodiamide (Omniscan)] | 0.443 | 0.566 |
| CN(C)CCCN1c2ccccc2CCc2ccc(Cl)cc21 | -0.0283 | 0.939 |
| Cc1ncc([N+](=O)[O-])n1CC(C)O (stereo not drawn) [Secnidazole (Flagentyl)] | 0.266 | 0.482 |
| CCOC(=O)N1CCC(=C2c3ccc(Cl)cc3CCc3cccnc32)CC1 | -0.02 | 0.807 |
| NCCCCCC(=O)O | 0.967 | 0.727 |
| Cc1[nH]c2ccccc2c1CCNCc1ccc(/C=C/C(=O)NO)cc1 [Panobinostat] | 0.228 | 1.43 |
| CCNC(=O)CCC/C=C\C[C@@H]1[C@@H](/C=C/[C@@H](O)CCc2ccccc2)[C@H](O)C[C@@H]1O [Bimatoprost] | 0.224 | 0.865 |
| Cn1nnc2c(C(N)=O)ncn2c1=O [Temozolomide] | 0.456 | 1.11 |

| Structure (SMILES) | normalized GFP fluorescence [1] | normalized DsRed fluorescence [2] |
| --- | --- | --- |
| CO[C@H]1C[C@@H]2CC[C@@H](C)[C@@](O)(O2)C(=O)C(=O)N2CCCC[C@H]2C(=O)O[C@H]([C@H](C)C[C@@H]2CC[C@@H](OCCO)[C@H](OC)C2)CC(=O)[C@H](C)/C=C(\C)[C@@H](O)[C@@H](OC)C(=O)[C@H](C)C[C@H](C)/C=C/C=C/C=C/1C [Everolimus (RAD001)] | -0.00462 | 1.72 |
| NS(=O)(=O)c1cc(C(=O)O)c(NCc2ccco2)cc1Cl | 0.306 | 0.841 |
| O=S(=O)(O)CCS | 0.0478 | 0.565 |
| CNC[C@@H](O)c1ccc(O)c(O)c1 [L-Adrenaline (Epinephrine)] | 0.385 | 0.715 |
| C[C@]12CCC(=O)C=C1C=C[C@@H]1[C@@H]2CC[C@@]2(C)[C@H]1CC[C@@]21CCC(=O)O1 | 0.191 | 0.593 |
| CC(C(=O)O)c1cccc(Oc2ccccc2)c1 (stereo not drawn) | 0.136 | 0.467 |
| C[C@H](Cc1cc2c(c(C(N)=O)c1)N(CCCO)CC2)NCCOc1ccccc1OCC(F)(F)F [Silodosin (Rapaflo)] | 0.269 | 1.1 |
| C[C@H]1[C@H](OC(=O)CCC(=O)O)O[C@@H]2O[C@@]3(C)CC[C@H]4[C@H](C)CC[C@@H]1[C@@]24OO3 | 0.737 | 0.712 |
| C#CCN[C@@H]1CCc2ccccc21 | 0.911 | 0.693 |
| C#C[C@]1(O)CC[C@H]2[C@@H]3CCC4=CC(=O)CC[C@@H]4[C@H]3CC[C@@]21CC | 0.305 | 1.05 |
| NCC(=O)CCC(=O)O | 0.315 | 1.12 |
| CC(C)(C)NCC(O)c1ccc(O)c(CO)c1 (stereo not drawn) [Salbutamol sulfate (Albuterol)] | 0.318 | 0.695 |
| C[C@@H]1CC(=O)NN=C1c1ccc(NN=C(C#N)C#N)cc1 [Levosimendan] | 0.00346 | 0.512 |
| CC(C)(O/N=C(\C(=O)N[C@@H]1C(=O)N2C(C(=O)[O-])=C(C[n+]3ccccc3)CS[C@H]12)c1csc(N)n1)C(=O)O | 0.00772 | 1.28 |
| Cn1c(=O)c2nc[nH]c2n(C)c1=O | 0.449 | 0.42 |
| C[C@]12CCC(=O)C=C1CC[C@@H]1[C@@H]2[C@@H](O)C[C@@]2(C)[C@H]1CC[C@]2(O)C(=O)CO | 0.268 | 0.562 |
| CCN1CC(CCN2CCOCC2)C(c2ccccc2)(c2ccccc2)C1=O (stereo not drawn) | 0.294 | 0.634 |
